PubChem BioAssay (EPA / NIEHS)
“And” between values parts separate entries of the source, which are not always exact repeats. Identical values can stand only once. More than one record can exist for a structure, and the calls need not agree. The source made the active and inactive calls. The calls were made as follows: active = hit-call score of the fitted dose curve at least 0.9, where 1 is the maximum; inactive = score below 0.9.

biological target: Nuclear respiratory factor 1 (Homo sapiens) (UniProt Q16656); assay: ATG_NRF1_CIS: Attagene CIS-FACTORIAL HepG2 Assay for human Nuclear Respiratory Factor 1 (NRF1) Orphan Gene (AID 2282987); conditions: HepG2 NRF1 cis-element reporter, Attagene multiplex; actives raise or lower the signal
Procedure: ATG_CIS is a cell-based, multiplexed-readout assay that uses HepG2, a human liver cell line, with measurements taken at 24 hours after chemical dosing in a 24-well plate.ATG_NRF1_CIS is one of 52 assay component(s) measured or calculated from the ATG_CIS assay. It is designed to make measurements of mRNA induction, a form of inducible reporter, as detected with fluorescence intensity signals by Reverse transcription polymerase chain reaction (RT-PCR) and Capillary electrophoresis technology.Data from the assay component ATG_NRF1_CIS was analyzed into 1 assay endpoint. This assay endpoint, ATG_NRF1_CIS, was analyzed with bidirectional fitting relative to DMSO as the negative control and baseline of activity. Using a type of inducible reporter, measures of mRNA for gain or loss-of-signal activity can be used to understand the reporter gene at the transcription factor-level as they relate to the gene NRF1. Furthermore, this assay endpoint can be referred to as a primary readout, because this assay has produced multiple assay endpoints where this one serves a reporter gene function. To generalize the intended target to other relatable targets, this assay endpoint is annotated to the dna binding intended target family, where the subfamily is nuclear respiratory factors.
Human liver HepG2 cells are transiently transfected with multiple reporter transcription units (MRTUs) in 6-well plates using FuGene 6 reagent (Roche; 3 ml FuGene/1 mg DNA). The MRTU constructs are regulated by a cis-regulating element (promoter). […] A major difference between the CIS and TRANS system is that in CIS activities of endogenous TFs are measured, whereas the TRANS assay evaluates changes in activities of exogenous, chimeric NR-Gal4 proteins. […] At the end of 24 hour incubation, total RNA was isolated using TriZol reagent (Invitrogen). The isolated RNA is then reverse-transcribed using oligo(dT) primer and Mo-MLV reverse transcriptase (Invitrogen) with DNAse I (Ambion) treatment for 30 min. The one-tenth of the produced cDNA was amplified by PCR using Taq DNA polymerase (Invitrogen) and two reporter sequence-specific primers. The PCR products were fluorescently labeled by primer extension with 6-arboxyfluorescein (6-FAM) 5'-labeled reporter sequence-specific primer (2 min at 95 C, 20 s at 68 C and 10 min at 72 C) and these products were digested with 5U of HpaI (New England Biolabs) for 2h at 37 C. The fragments were purified using Qiaquick PCR columns (Qiagen), analyzed on an ABI 3130xL genetic analyzer (Applied Biosystems) with peak positions identified by using a set of X-rhodamine (ROX)-labeled MapMarker1000 molecular weight standards (BioVentures). The raw capillary electrophoresis data was processed using Attagraph software (Attagene).

Sequence of Nuclear respiratory factor 1 (Homo sapiens) (Q16656 whole entry, looked up): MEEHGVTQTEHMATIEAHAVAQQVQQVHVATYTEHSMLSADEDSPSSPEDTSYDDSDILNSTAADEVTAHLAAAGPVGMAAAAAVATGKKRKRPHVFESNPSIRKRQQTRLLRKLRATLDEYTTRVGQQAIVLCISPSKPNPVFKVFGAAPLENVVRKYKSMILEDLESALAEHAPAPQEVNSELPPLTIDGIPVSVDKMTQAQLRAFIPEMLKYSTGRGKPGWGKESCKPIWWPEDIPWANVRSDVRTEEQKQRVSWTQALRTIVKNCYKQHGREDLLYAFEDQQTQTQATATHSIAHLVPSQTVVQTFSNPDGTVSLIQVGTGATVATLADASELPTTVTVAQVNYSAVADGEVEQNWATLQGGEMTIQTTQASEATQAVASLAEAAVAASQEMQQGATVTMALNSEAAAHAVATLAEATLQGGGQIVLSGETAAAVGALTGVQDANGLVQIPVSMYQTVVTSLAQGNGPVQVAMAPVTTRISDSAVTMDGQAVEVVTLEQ

outcome, inactive:
C=C(c1ccc(C(=O)O)cc1)c1cc2c(cc1C)C(C)(C)CCC2(C)C
CCCCCCCCC(C)=O
O=C1Cc2ccccc2N1c1c(Cl)cccc1Cl
OCC1CCC(CO)CC1 (stereo not given)
O=C(O)CCC(F)(F)C(F)(F)C(F)(F)C(F)(F)C(F)(F)C(F)(F)F
NC(C(F)(F)F)C(F)(F)F
CCCCCCCCCCCCCC[n+]1ccccc1
CC(C)(C)C1CCCCC1O (stereo not given)
O=C1c2ccccc2C(=O)c2c(O)c(O)cc(O)c21
COC1=CC(=O)C[C@@H](C)[C@]12Oc1c(Cl)c(OC)cc(OC)c1C2=O
CN(CCO)S(=O)(=O)C(F)(F)C(F)(F)C(F)(F)C(F)(F)C(F)(F)C(F)(F)C(F)(F)C(F)(F)F
O=P(O)(O)CCC(F)(F)C(F)(F)C(F)(F)C(F)(F)C(F)(F)C(F)(F)C(F)(F)C(F)(F)F
C=CC(C)(CCC=C(C)C)OC(C)=O (stereo not given)
CCCCCCCCCCCCOC(=O)c1cc(O)c(O)c(O)c1
CCOC=O
Oc1cccc2c(O)cccc12
O=C(O)C(F)(F)OC(F)(F)C(F)(F)OC(F)(F)C(F)(F)OC(F)(F)C(F)(F)C(F)(F)C(F)(F)F
CCCCCCCCCCCC(=O)NCCCN(C)C
Cc1ccc2ccc3ccc(C)cc3c2c1
CC(O)COc1ccccc1 (stereo not given)
FC(F)(F)C1(F)C(F)(F)C(F)(F)C(F)(F)C(F)(C(F)(F)F)C1(F)F (stereo not given)
CC[N+](CC)(CC)Cc1ccccc1
Oc1ccc(Cc2ccccc2O)cc1
COc1cccc(O)c1
Cc1ccc(C)c(S(=O)(=O)O)c1
C=CC(F)(F)C(F)(F)C(F)(F)C(F)(F)F
FCOC(C(F)(F)F)C(F)(F)F
CCCCCCCCCCCC(=O)O
O=C(O)CN(CCCN(CC(=O)O)CC(=O)O)CC(=O)O
Cc1cncc(C)c1
COc1ccc(C#N)cc1
O=S(=O)(O)c1ccc2cc(O)ccc2c1
CCO[Si](CCC1CCC2OC2C1)(OCC)OCC (stereo not given)
Nc1cc(Cl)c(-c2cc(Cl)c(N)cc2Cl)cc1Cl
FC(F)(F)C(F)(F)C(F)(F)C(F)(F)I
Cc1ccccc1OCC(=O)O
NC(=NCCCCCCN=C(N)/N=C(\N)Nc1ccc(Cl)cc1)/N=C(\N)Nc1ccc(Cl)cc1

AC50, active:
Cn1sccc1=O 170 µM
CCCCCCOC(=O)c1ccc(O)cc1 58.5 µM
NC(=NCCCCCCN=C(N)/N=C(\N)Nc1ccc(Cl)cc1)/N=C(\N)Nc1ccc(Cl)cc1 7.2 µM and 38.6 µM
